Laboratory results: PubChem BioAssay (NCI)
This is part of a sample that, as a whole, favours compounds with a hit. Of some 79,000 tested, about 15% had one in any assay. Active and inactive are the calls of the source. Rule as the data show it: active = growth inhibition above about 70%; inactive = the rest.

Columns and labels:
[1] = NCI Yeast Anticancer Drug Screen. Data for the sgs1 strain (AID 173);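 also: 0% = growth of vehicle-only control cultures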; conditions: S. cerevisiae sgs1 mutant, active compounds read high
In short: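 Yeast mutant strains carrying defined defects in DNA damage repair or cell cycle control were exposed to test compounds. Growth inhibition was scored against vehicle-treated controls.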

[2] = NCI Yeast Anticancer Drug Screen. Data for the mlh1 rad18 strain (AID 175); conditions: S. cerevisiae mlh1 rad18 strain growth inhibition, active compounds read high
In short: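 Growth inhibition of the yeast strain was measured after compound exposure and expressed relative to vehicle-treated controls. The strain carries defined defects in DNA damage repair.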

[3] = NCI Yeast Anticancer Drug Screen. Data for the rad18 strain (AID 177); conditions: S. cerevisiae rad18 mutant growth inhibition, active compounds read high
In short: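 Yeast carrying a defined DNA damage repair alteration were exposed to compounds. Growth inhibition was expressed relative to vehicle-treated controls.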

[4] = NCI Yeast Anticancer Drug Screen. Data for the rad52 strain (AID 147);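 also: 0% = growth of vehicle-treated control cultures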; conditions: S. cerevisiae rad52 mutant growth inhibition, active compounds read high
In short: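 Yeast strain carrying a DNA damage repair alteration was exposed to test compounds. Growth inhibition was measured relative to vehicle-treated controls.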

[5] = NCI Yeast Anticancer Drug Screen. Data for the rad50EPP+ strain (AID 151);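 also: 0% = growth of vehicle-treated control cultures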; conditions: S. cerevisiae rad50 mutant strain, active compounds read high
In short: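 Yeast strain carrying rad50 alteration (rad50EPP+) exposed to compounds; growth inhibition measured relative to vehicle-treated controls.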

[6] = NCI Yeast Anticancer Drug Screen. Data for the rad50 strain (AID 155);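 also: 0% = growth of vehicle-only cultures of the same strain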; conditions: S. cerevisiae rad50 strain growth inhibition, active compounds read high
In short: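 Compounds were tested on a yeast strain with an engineered DNA damage repair alteration; the reported value is growth inhibition normalised to vehicle treatment.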

[7] = NCI Yeast Anticancer Drug Screen. Data for the mec2-1 strain (AID 157); conditions: S. cerevisiae mec2-1 strain, active compounds read high
In short: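 mec2-1 yeast strain, carrying an alteration in DNA damage repair or cell cycle control, was exposed to compounds; growth inhibition was measured relative to vehicle-treated controls.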

[8] = NCI Yeast Anticancer Drug Screen. Data for the rad14 strain (AID 159);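 also: 0% = growth of vehicle-treated control cultures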; conditions: S. cerevisiae rad14 strain growth inhibition, active compounds read high
In short: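 Compound-treated yeast with a defined DNA-repair lesion; growth inhibition normalised to vehicle-treated cultures.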

[9] = NCI Yeast Anticancer Drug Screen. Data for the sgs1 mgt1 strain (AID 161);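 also: 0% = growth of cultures given vehicle only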; conditions: S. cerevisiae sgs1 mgt1 strain, active compounds read high
In short: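 Growth of a repair-deficient yeast mutant was monitored after compound treatment and expressed as inhibition relative to vehicle-treated cultures.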

[10] = NCI Yeast Anticancer Drug Screen. Data for the CLN2oe strain (AID 163);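 also: 0% = growth of vehicle-only control cultures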; conditions: S. cerevisiae CLN2oe strain, active compounds read high
In short: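 Yeast cells carrying a defined cell-cycle control alteration were exposed to test compounds. Growth inhibition was scored against vehicle-treated control cultures.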

[11] = NCI Yeast Anticancer Drug Screen. Data for the cln2 rad14 strain (AID 165);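 also: 0% = growth equal to vehicle treated cultures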; conditions: S. cerevisiae cln2 rad14 strain, active compounds read high
In short: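 Yeast carrying cln2 and rad14 alterations (cell cycle control and DNA damage repair) were exposed to compounds. Growth inhibition was measured against vehicle-treated controls.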

[12] = NCI Yeast Anticancer Drug Screen. Data for the bub3 strain (AID 167); conditions: S. cerevisiae bub3 mutant strain, active compounds read high
In short: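 Growth of a checkpoint-deficient yeast mutant is measured after compound exposure. Values represent inhibition relative to vehicle.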

[13] = NCI Yeast Anticancer Drug Screen. Data for the wt2 strain (AID 169);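 also: 0% = growth of vehicle-treated yeast cultures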; conditions: S. cerevisiae wt2 strain growth inhibition, active compounds read high
In short: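 Yeast cells were exposed to test compounds, and growth inhibition was measured relative to vehicle-treated controls.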

[14] = NCI Yeast Anticancer Drug Screen. Data for the mlh1 strain (AID 171);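 also: 0% = growth of vehicle-treated control cultures of the same strain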; conditions: S. cerevisiae mlh1 strain growth inhibition, active compounds read high
In short: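 Yeast carrying a defined genetic alteration in DNA damage repair or cell cycle control were exposed to test compounds. Growth inhibition was measured relative to vehicle-treated controls.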

[15] = NCI Yeast Anticancer Drug Screen. Data for the wt1 strain (AID 149);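 also: 0% = growth of vehicle-treated wt1 cultures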; conditions: S. cerevisiae wt1 strain (SPY 50644) growth inhibition, active compounds read high
In short: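 Readout: yeast growth inhibition, normalised to vehicle controls, in the wt1 strain exposed to test compounds.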

[16] = NCI Yeast Anticancer Drug Screen. Data for the mgt1 strain (AID 153); conditions: S. cerevisiae mgt1 mutant growth inhibition, active compounds read high
In short: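 Yeast mgt1 strain (DNA repair/cell-cycle alteration panel) exposed to compounds; growth inhibition measured relative to vehicle-treated controls.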

[17] = at 5.0 µM (retest, dose inferred, filed as 0.5)
[18] = at 50.0 µM (retest, dose inferred, filed as 5.0)

Measured: growth inhibition

NP1(Oc2ccc(F)cc2)=NP(N)(Oc2ccc(F)cc2)=NP(Oc2ccc(F)cc2)(Oc2ccc(F)cc2)=N1 (stereo not drawn)
inactive: [1]; at 1.2 µM -3% | [1]; at 3.7 µM 0% | [1]; at 11.0 µM 12% | [1]; at 33.0 µM 51% | [2]; [17] 17% | [3]; at 1.2 µM -1% | [3]; at 3.7 µM 14% | [3]; at 11.0 µM 63%
active: [1]; at 100.0 µM 95% | [2]; [18] 86% | [2]; at 50.0 µM 88.2% | [3]; at 33.0 µM 83% | [3]; at 100.0 µM 97%

S=c1cn[nH]c2ccc(Br)cc12
active: [4]; at 100.0 µM 74% | [5]; at 33.0 µM 70% | [5]; at 100.0 µM 83% | [6]; at 33.0 µM 78% | [6]; at 100.0 µM 85% | [10]; at 100.0 µM 76% | [12]; at 50.0 µM 77% | [12]; at 100.0 µM 72% | [14]; at 100.0 µM 73% | [1]; at 100.0 µM 85% | [2]; [18] 75% | [2]; at 50.0 µM 85.6% | [3]; at 33.0 µM 86% | [3]; at 100.0 µM 89%
inactive: [4]; at 1.2 µM -1% | [4]; at 3.7 µM 8% | [4]; at 11.0 µM 10% | [4]; at 33.0 µM 52% | [5]; at 1.2 µM -2% | [5]; at 3.7 µM -1% | [5]; at 11.0 µM 17% | [6]; at 1.2 µM -3% | [6]; at 3.7 µM -9% | [6]; [17] -152% | [6]; at 11.0 µM 13% | [6]; [18] 66% | [6]; at 50.0 µM 69.5% | [7]; at 1.2 µM 2% | [7]; at 3.7 µM -3% | [7]; [17] -53% | [7]; at 11.0 µM -6% | [7]; at 33.0 µM 8% | [7]; [18] -9% | [7]; at 50.0 µM 56.3% | [7]; at 100.0 µM 53% | [8]; at 1.2 µM 2% | [8]; at 3.7 µM 4% | [8]; at 11.0 µM 5% | [8]; at 33.0 µM 30% | [8]; at 100.0 µM 62% | [9]; [17] -58% | [9]; [18] 61% | [9]; at 50.0 µM 68.9% | [10]; at 1.2 µM -4% | [10]; at 3.7 µM -4% | [10]; at 11.0 µM -5% | [10]; at 33.0 µM 40% | [11]; [17] -68% | [11]; [18] -20% | [11]; at 50.0 µM 35.9% | [12]; at 1.2 µM -12% | [12]; at 3.7 µM -9% | [12]; [17] -79% | [12]; at 11.0 µM -12% | [12]; at 33.0 µM 52% | [12]; [18] 60% | [13]; at 1.2 µM -4% | [13]; at 3.7 µM -3% | [13]; at 11.0 µM -5% | [13]; at 33.0 µM 20% | [13]; at 100.0 µM 40% | [14]; at 1.2 µM 4% | [14]; at 3.7 µM -7% | [14]; at 11.0 µM -5% | [14]; at 33.0 µM 46% | [1]; at 1.2 µM -2% | [1]; at 3.7 µM -6% | [1]; at 11.0 µM -5% | [1]; at 33.0 µM 61% | [2]; [17] -109% | [3]; at 1.2 µM 0% | [3]; at 3.7 µM 2% | [3]; at 11.0 µM 26%

Nc1ccc2c(=S)c3ccccc3[nH]c2c1
inactive: [15]; at 1.2 µM 9% | [15]; at 3.7 µM 30% | [15]; at 11.0 µM 22% | [15]; at 33.0 µM 44% | [15]; at 100.0 µM 48% | [5]; at 1.2 µM 0% | [5]; at 3.7 µM 6% | [5]; at 11.0 µM 12% | [5]; at 33.0 µM 23% | [16]; at 1.2 µM -3% | [16]; at 3.7 µM 1% | [16]; at 11.0 µM 0% | [16]; at 33.0 µM 16% | [16]; at 100.0 µM 51% | [6]; at 1.2 µM 18% | [6]; at 3.7 µM 1% | [6]; [17] 15% | [6]; at 11.0 µM 8% | [6]; at 33.0 µM 22% | [6]; [18] 50% | [6]; at 50.0 µM 29.4% | [6]; at 100.0 µM 48% | [7]; at 1.2 µM 9% | [7]; at 3.7 µM -3% | [7]; [17] 14% | [7]; at 11.0 µM -3% | [7]; at 33.0 µM 26% | [7]; [18] 40% | [7]; at 50.0 µM 28.9% | [7]; at 100.0 µM 35% | [8]; at 1.2 µM 4% | [8]; at 3.7 µM 7% | [8]; at 11.0 µM 2% | [8]; at 33.0 µM 12% | [8]; at 100.0 µM 42% | [9]; [17] 29% | [10]; at 1.2 µM 16% | [10]; at 3.7 µM 4% | [10]; at 11.0 µM 13% | [10]; at 33.0 µM 19% | [10]; at 100.0 µM 51% | [11]; [17] 26% | [11]; [18] 62% | [11]; at 50.0 µM 28.3% | [12]; at 1.2 µM -19% | [12]; at 3.7 µM -16% | [12]; [17] 9% | [12]; at 11.0 µM -16% | [12]; at 33.0 µM -9% | [12]; at 50.0 µM 47.5% | [12]; at 100.0 µM 35% | [13]; at 1.2 µM -7% | [13]; at 3.7 µM -1% | [13]; at 11.0 µM 1% | [13]; at 33.0 µM 49% | [14]; at 1.2 µM -2% | [14]; at 3.7 µM 9% | [14]; at 11.0 µM -2% | [14]; at 33.0 µM 27% | [14]; at 100.0 µM 61% | [1]; at 1.2 µM 17% | [1]; at 3.7 µM 18% | [1]; at 11.0 µM 20% | [1]; at 33.0 µM 24% | [1]; at 100.0 µM 59% | [2]; [17] 6% | [2]; [18] 64% | [3]; at 1.2 µM 2% | [3]; at 3.7 µM -2% | [3]; at 11.0 µM -8% | [3]; at 33.0 µM 4% | [3]; at 100.0 µM 67%
active: [5]; at 100.0 µM 74% | [9]; [18] 83% | [9]; at 50.0 µM 80.5% | [12]; [18] 82% | [13]; at 100.0 µM 83%
